Source: PubChem BioAssay
The list is not random: actives were taken first. Their share in the collection is about 0.57%.
15-hLO-2 inh: 15-hLO-2 (ALOX15B) enzyme inhibition; O15296; Potency, µM (doses to about 57.1 µM), without a hit: at the top dose activity change, negative = inhibition, usual class: inhibitors; AID 881; purified 15hLO-2, xylenol orange hydroperoxide absorbance; 110,000 compounds, 0.56% hits; further: potency means the concentration at half of the fitted maximal effect; nearly all actives have a fitted effect of over 60% in size
Target sequence (O15296 whole entry, looked up): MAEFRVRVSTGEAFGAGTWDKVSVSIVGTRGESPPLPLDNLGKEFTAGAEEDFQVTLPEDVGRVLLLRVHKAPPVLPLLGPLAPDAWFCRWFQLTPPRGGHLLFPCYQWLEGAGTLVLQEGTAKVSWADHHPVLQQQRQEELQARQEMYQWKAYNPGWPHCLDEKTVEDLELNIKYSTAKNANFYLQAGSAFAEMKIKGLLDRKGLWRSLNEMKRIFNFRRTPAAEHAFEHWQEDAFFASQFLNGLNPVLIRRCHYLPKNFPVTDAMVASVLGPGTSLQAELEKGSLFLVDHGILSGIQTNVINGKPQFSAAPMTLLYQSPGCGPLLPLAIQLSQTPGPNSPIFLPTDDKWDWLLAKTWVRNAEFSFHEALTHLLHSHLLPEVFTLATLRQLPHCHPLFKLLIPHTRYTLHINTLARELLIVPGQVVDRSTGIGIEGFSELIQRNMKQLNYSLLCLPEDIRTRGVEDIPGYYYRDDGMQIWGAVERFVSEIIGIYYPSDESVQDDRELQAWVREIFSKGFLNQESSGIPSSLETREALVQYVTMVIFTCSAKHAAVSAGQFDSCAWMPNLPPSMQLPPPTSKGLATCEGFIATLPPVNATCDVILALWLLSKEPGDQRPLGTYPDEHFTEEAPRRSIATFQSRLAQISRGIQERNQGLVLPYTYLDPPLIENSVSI
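Purified human 15hLO-2 (50 nM final) preincubated with compounds 15 min at room temperature in 25 mM Hepes pH 7.5, 0.01% Triton X-100, then 45 uM arachidonic acid added for 90 min; hydroperoxide detected via ferrous/xylenol orange, 573/405 nm absorbance ratio.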
12-hLO inh: blocks human 12-lipoxygenase activity | P18054 | purified 12-hLO, xylenol orange hydroperoxide absorbance | Potency, µM (titrated, usually from 57.1 µM), for inactives: top-dose activity change, negative = inhibition, hits mostly inhibitors | 150,000 compounds, 0.12% hits | AID 1452; further: potency means the concentration at half of the fitted maximal effect; nearly all actives have a fitted effect of over 55% in size
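150 nM 12hLO, 25 mM Hepes pH 7.0 + 0.01% Triton X-100; cpd preinc 15 min RT; 40 uM arachidonic acid, 30 min RT; Fe-XO 30 min; A573/A405 ratio as read-out.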
IMPase Li inh: IMPase inhibition in cells with lithium potentiation | CHO-M1 cells, IP1 TR-FRET (IP-One), carbachol + lithium | Potency, µM (titrated, usually from 59.4 µM), for the others: at the top dose activity, negative = IMPase inhibition, usual class: inhibitors | 210,000 compounds, 0.35% hits | AID 1457;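 further: IP1 builds up when IMPase is blocked and the TR-FRET signal falls; potency means the concentration at half of the fitted maximal effect; plate controls were basal vehicle for no effect and high inhibitor control for full effect; nearly all actives have a fitted effect of over 50% in size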
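Steps: plate 2000 CHO-M1 cells per well and culture 16–30 h; add compound and lithium; incubate 30 min, 37C; add d2-IP1 tracer and Eu cryptate anti-IP1 antibody in lysis buffer; read after 10 min at room temperature.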
IMPase inh: membrane-permeable compound that blocks inositol monophosphatase | CHO-M1 cells, IP1 accumulation, HTRF TR-FRET ratio | inhibition (IP1 accumulation), % at 46.1 µM | 120,000 tested, under 10 active | AID 901; active means well fitted curve in the direction sought with a large enough effect in the signal ratio, not every such curve was filed as active; inconclusive means small, poorly fitted or top-dose-only effect, or a change in a side signal; inactive means no such curve, though single readings can be large or run the other way; the % refers to the signal ratio;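 further: cells stimulated with carbachol in lithium chloride buffer; plate controls were DMSO basal wells for no effect and reference inhibitor wells for full effect; higher means more IMPase inhibition seen as more IP1 and lower FRET ratio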
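Elevated IP1 in lysates lowers TR-FRET signal (665/620 ratio and 620 channel reported). Cells were CHO-M1, given carbachol (50 uM as added) plus 50mM LiCl, pH 7.4, 30 min, 37C; compounds titrated up to 46 uM; AC50 by Hill equation.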
An asterisk follows results filed as active; ? = inconclusive; · = no result given; [ ] = another dose, or the depositor's remark. Unless noted, the call rests on the fitted dose curve; in most records, active means well fitted curve in the direction sought with a large enough effect; inconclusive means small, poorly fitted or top-dose-only effect, or another doubt; inactive means no such curve, though single readings can be large; an effect the other way counts as inactive or inconclusive. Unless noted, on the % scale 0 is the no-effect control and ±100 the full control effect.

SMILES | 15-hLO-2 inh | 12-hLO inh | IMPase Li inh | IMPase inh
COC(=O)C1=C(C(=O)OC)[C@@H]2Nc3ccccc3[C@@]23C[C@@H](C(=O)OC)N(S(=O)(=O)c2ccc(C)cc2)C3=N1 | · | -3.6%[11.4 µM] | -0.6% | ·
CCCc1ccc(/C=C2\C(=O)c3ccccc3C(O)=C2C(=O)OCC)cc1 | 6.31µM* | -22.1% | 33.7%[38.3 µM] | 8.6
CC(=O)N1CCC2(CCCN(C(c3ccccc3)c3ccccc3)C2)CC1 | 3.9% | -7.3% | 5.9% | ·
CCOC(=O)c1sc2nc(C3CC3)cc(-c3ccc(OC)cc3)c2c1N | 14.1% | 2.4% | -27.9%[38.3 µM] | -12.6
NS(=O)(=O)c1ccc(NS(=O)(=O)c2ccc(NC(=O)c3ccc(-c4ccccc4)cc3)cc2)cc1 | · | 3.8% | -0.4%[38.3 µM] | -1.6
COc1cc(OC)cc(-c2nc3n(n2)C(c2ccccc2F)C(C(=O)Nc2cccnc2)=C(C)N3)c1 (configuration not stated) | · | · | · | 5.9
Cc1ccc(C)c(NC(=O)c2cc3c([nH]c4ccccc43)c(C)n2)c1 | -16.4% | 13.7% | 11.2µM* | 4.8
CCOC(=O)c1ccccc1NC(=O)c1cccnc1 | · | 2.8% | 12.0% | -5.6
Nc1ccn([C@@H]2O[C@@H](CO)[C@@H](O)[C@H]2O)c(=O)n1 | 5.8% | -1.6% | · | 0.8
CS(=O)(=O)c1ccc(SCC(=O)NC2CCS(=O)(=O)C2)c([N+](=O)[O-])c1 (configuration not stated) | · | · | -5.3% | ·
COc1cc2cnncc2cc1OC | · | 2.2% | 6.1% | 8.7
COc1cccc2cc(C(=O)NCc3ccco3)c(=O)oc12 | · | 0.5% | 11.2µM* | ·
C=CCn1c(NC(=O)c2ccco2)c(S(=O)(=O)c2ccccc2)c2nc3ccccc3nc21 | -13.4% | -6.1% | -29.9%[38.3 µM] | -24.1
O=C(C1=C(O)C(=O)N(Cc2ccco2)C1c1cccs1)c1cccs1 (configuration not stated) | · | 23.6% | -26.2% | ·
C[C@@H](O)C#C[Si](C)(C)c1ccccc1 | · | · | 4.8% | ·
N#Cc1cnn2c(N)c(-c3ccc(Cl)cc3)cnc12 | · | · | 11.2µM* | ·
Cc1ccc(NC(=S)NCCc2c[nH]c3ccccc23)cc1 | 25.1µM* | ? | 2.5%[38.3 µM] | 4.3
COC(=O)C1=C(C(=O)OC)[C@@H]2N(Cc3ccccc3)c3ccccc3[C@@]23C[C@@H](C(=O)OC)N(S(=O)(=O)c2ccc(C#N)cc2)C3=N1 | · | 0.5%[11.4 µM] | 5.0% | ·
Cc1ccccc1NC(=S)NCc1ccc2[nH]c3c(c2c1)CCCC3 | · | 14.1µM* | 32.7% | ·
OC1C=C2CCN3Cc4cc5c(cc4C(C1O)C23)OCO5 (configuration not stated) | 9.1% | -0.6% | 24.5% | ·
Cc1n[nH]c(=S)c2nn(-c3cccc(Cl)c3)c(C)c12 | -15.6% | 0.9% | ? | -14.6
Cc1ccc(N=Nc2c(O)ccc3cc(S(=O)(=O)O)ccc23)cc1 | -6.2%[11.4 µM] | -7.7%[11.4 µM] | -10.5% | ·
CSc1ccccc1-c1n[nH]c(=S)o1 | · | · | 10µM* | ·
CCn1c(SCC(=O)NCc2ccco2)nc2ccccc2c1=O | · | · | 4.0% | ·
Cc1cccnc1NC(=O)CCCN1C(=O)c2ccccc2C1=O | 2.2% | 1.6% | 16.4%[38.3 µM] | -0.3
SMILES | 15-hLO-2 inh | 12-hLO inh | IMPase Li inh | IMPase inh
Clc1ccc(NNc2ccnc3cc(Cl)ccc23)cc1 | 15.8µM* | -5.8% | 14.2%[38.3 µM] | -1.2
Cn1cc(CNC(=O)c2cc(-c3ccccc3)nc3ccc(Br)cc23)cn1 | · | -1.4% | 11.2µM* | ·
COCC(=O)N1CCc2nc(-c3ccccc3)c3c(c2C1)CO[C@@H](C)C3 | · | 6.1%[11.4 µM] | 6.4% | ·
COc1ccc(-c2nc(-c3ccccc3)oc2Nc2ccccc2C)cc1 | · | 3.9% | 12.4% | ·
CC1Cc2ccccc2N1C(=O)COc1nc2ccccc2nc1N1CCOCC1 (configuration not stated) | -15.5% | -3.3% | 25.1µM* | ?
NS(=O)(=O)c1ccc(NC(=O)c2ccc(-c3ccccc3)cc2)cc1 | · | · | 8.91µM* | ·
O=C(O)CCSc1ccc2ccccc2n1 | -12.1% | 0.4% | 14.1µM* | ?
COc1cccc(CN2CC(O)=C(c3nc(-c4ccc(Cl)cc4)cs3)C2=N)c1 | ? | -25.0% | 5.62µM* | 18.2
CCN(CC)Cc1c(O)ccc2c(C)c(CC(=O)OC)c(=O)oc12 | 1.5% | 8.3% | 10µM* | -23.2
Cn1c(=O)c2c(ncn2CC(=O)Nc2cc(Cl)cc(Cl)c2)n(C)c1=O | · | · | · | -9.2
COc1ccc(OC)c(S(=O)(=O)Nc2ccc(O)c3ccccc23)c1 | 15.8µM* | -18.2% | 35.6% | 14.0
Cc1ccc(CN=Cc2[nH]c3ccc(Br)c(Cl)c3c2O)cc1 | ? | ? | 8.91µM* | -12.1
Cc1ccc(-c2cc(-c3n[nH]c(=S)o3)c3ccccc3n2)cc1 | · | ? | 2.7% | ·
O=C(/C=C\c1ccc(O)c(O)c1)OCCc1ccccc1 | 12.6µM* | ? | · | -3.1
COc1ccc(-c2nc3cnc(N4CCN(C)CC4)nc3n(Cc3cccs3)c2=O)cc1 | -4.3% | · | 25.8% | ·
N#CCCn1c(=O)c(-c2ccccc2)nc2cnc(OCc3ccccc3)nc21 | -0.7% | -6.5% | 11.2µM* | ·
C=CCOc1cccc(C2C(C(=O)c3ccc(C)o3)=C(O)C(=O)N2Cc2ccncc2)c1 (configuration not stated) | -7.6% | -20.2% | 11.2µM* | ?
Cc1ccccc1NC(=O)CN1C(=O)S/C(=C\c2cccn2-c2cccc(C(=O)O)c2)C1=O | 25.1µM* | -9.9% | -3.7%[38.3 µM] | 11.9
CCNc1oc(-c2cccc3ccccc23)nc1C#N | -10.8% | ? | ? | ?
CCOC(=O)c1c(-c2ccc(C)cc2)csc1NC1=NS(=O)(=O)c2ccccc21 | · | -0.1% | 11.2µM* | ·
COC(=O)c1ccc(SCC(=O)NC2CCCCC2)c([N+](=O)[O-])c1 | · | -2.2% | 11.2µM* | ?
Cc1ccc(-c2cc(-c3ccccc3)c3c(N)c(S(C)(=O)=O)sc3n2)cc1 | -14.9% | -9.1% | 10µM* | -23.1
Cc1cc(=O)oc2cc(OCCCN3C(=O)c4ccccc4C3=O)ccc12 | · | -5.5% | -9.0% | -2.6
CC1=C(C(=O)OCc2ccccc2)C(c2ccc(C3CCCCC3)cc2)NC(=O)N1CCCCCC(=O)O (configuration not stated) | 25.1µM* | -3.1% | 15.9% | ·
CC(=O)NC(=S)Nc1ccc(-c2nc3ccc(C)cc3s2)cc1 | -20.2% | -1.3% | 14.1µM* | -9.1
CCOC(=O)CC(=O)CSc1ncnc2c1oc1ccccc12 | -1.1% | -7.2% | 8.91µM* | ?
NS(=O)(=O)c1ccc(NC(=O)N2c3ccccc3Sc3ccccc32)cc1 | ? | 15.8µM* | 1.4%[38.3 µM] | 1.6
COc1c2c(nc3ccccc13)O[C@@H]([C@@](C)(O)CO)C2 | 6.1% | 5.1% | · | -2.3
NC1=CC(=O)c2cccc3cccc1c23 | · | -3.1% | 12.6µM* | ?
